Hits are enriched below; roughly 1.2% of the tested compounds scored in any of these assays.
GC-A act: GC-A stimulated cGMP production enhancers – HEK293 GC-A cells, cGMP TR-FRET, EC30 ANP, primary screen; activation, % at 10 µM; 0% at EC30 ANP, 100% saturating ANP; 0.14% of 370,000 active; AID 1671463, 2021; in the data active = activation above about 40%
GC-B act: human GC-B receptor activators, primary screen, HEK293 GC-B cells, cGMP TR-FRET, EC30 CNP; Atrial natriuretic peptide receptor 2 (Homo sapiens), P20594; 0% at EC30 CNP, 100% saturating CNP; activation, % at 10 µM; 0.11% of 370,000 active;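 active = activation at 10 µM reaching about 35% in either raw or pattern-adjusted values, limit read from the data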
PLC-gamma1 inh: PLC-gamma1 enzyme inhibitors, primary screen, biochemical, fluorescence, purified enzyme; 0.84% of 370,000 active; fluorogenic substrate; inhibition, % at 12.2 µM; 1-phosphatidylinositol 4,5-bisphosphate phosphodiesterase gamma-1 (Homo sapiens), P19174; AID 720700, 2013; in the data active = inhibition above about 9.5%
PLC-beta3 inh: human PLC-beta3 inhibitors, primary screen, biochemical, fluorescence; Purified PLC-beta3, fluorogenic substrate; inhibition, % at 12.2 µM; 0.18% of 370,000 active; AID 720704, 2013; in the data active = inhibition above about 11%;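 also: 0% = median of compound wells on plate and 100% = full blocker control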
Starred values were filed as active, the others as inactive.

SMILES	GC-A act	GC-B act	PLC-gamma1 inh	PLC-beta3 inh
O=C(c1ccc(Cl)cc1)N1CCN(c2ccc([N+](=O)[O-])c(NCc3cccnc3)c2)CC1	0.1	-5.9	1.4	3.1
CC1=C(C(=O)OCCC#N)C(c2cc3c(cc2Br)OCO3)NC(=O)N1 (stereo not drawn)	-0.7	0.0	0.5	-3.1
O=C(CSc1nnc(-c2ccc(O)cc2)n1-c1ccccc1)CC(=O)Nc1ccccc1	-12.0	-5.6	-1.0	-5.6
c1cc2ccn(CC3CC3)c2cc1-c1ccc2ccn(CC3CC3)c2c1	0.1	38.0*	-111.8	-165.5
COc1ccc(Cl)cc1-c1cc(C(=O)NCc2ccc(F)cc2)[nH]n1	42.8*	20.6	2.3	4.2
O=C(CNc1cccc([N+](=O)[O-])c1)N1CCN(S(=O)(=O)c2ccc(Cl)cc2)CC1	-10.4	-12.7	1.2	11.6*
COC(=O)NCc1ccc(CNC(=O)OC)cc1	-2.1	8.5	3.3	6.1
O=C1NC[C@@H](CCCCN2CCN(CCC3CCCCC3)C(=O)C2=O)N(Cc2ccccc2)C1=O	1.3	-0.8	14.1*	5.5
COc1cccc(CNC(=O)COC(=O)CNC(=O)c2ccc(-c3ccccc3)cc2)c1	47.5*	7.5	-2.3	-4.2
COc1ccccc1NC(=S)NC(=O)CC(C)C	2.0	0.5	1.3	-1.3
COc1ccc(-c2nc3ncccn3c2Nc2ccc3c(c2)OCCO3)cc1	45.9*	43.2*	-2.7	-2.2
Cc1cc(OCc2nnc(SCC(=O)OC3CCCCC3)o2)ccc1Cl	66.2*	7.1	-0.3	1.2
Cc1nn(-c2ccc(Cl)cc2)c(Cl)c1/C=C(\C#N)C(N)=O	48.7*	5.2	-4.8	-6.2
Cn1c(=O)[nH]c(=O)c2c1nc(NC1CCCC1)n2Cc1ccccc1	43.8*	31.6	0.3	-5.4
COc1ccc(S(=O)(=O)NCC2CCCN(C(=O)CN3CCCCC3)C2)cc1 (stereo not drawn)	-5.5	5.2	4.6	1.2
CC(C)CN1C(=O)[C@]2(CC(=O)N(C)C2c2ccccc2)c2cc(-n3cc(CCc4ccccc4)nn3)ccc21 (stereo partly drawn)	-2.2	-5.2	0.3	2.1
Cc1ccccc1CC1CCN(CCCNC(=O)Nc2ccccc2)CC1	-4.7	0.6	-0.3	-4.1
CNC(=O)NC(=O)CSc1nc(-c2cccs2)c(C#N)c(=O)[nH]1	45.4*	23.3	-13.7	-15.6
c1ccc(COc2cccc(CN3CCN(c4ccccn4)CC3)c2)cc1	4.6	3.7	2.5	-41.4
O=C(O)c1cnccn1	1.9	2.0	1.7	-0.6
CCOc1ccc(-n2cc(C(=O)Nc3cccc(C)n3)c3cc(OC)c(OC)cc3c2=O)cc1	25.9	36.5*	0.5	1.0
CCCOc1ccc(/C=C2/C(=O)ON=C2C)cc1Cl	44.6*	16.1	-1.2	-3.4
CCn1ncc(Br)c1C(=O)Nc1ccc(F)c([N+](=O)[O-])c1	27.6	35.5*	2.6	4.2
CC(=O)Nc1cccc(Oc2ncnc3scc(-c4ccc(C)cc4)c23)c1	55.4*	58.5*	-1.7	0.9
O=[N+]([O-])c1cc(S(=O)(=O)NCCCN2CCOCC2)ccc1Cl	2.6	2.1	3.7	-2.8
CC(C)(C)OC(=O)N(CCc1ccccc1)Cc1ccc(OCc2cccc(NC(=O)C3CC3)c2)cc1	3.2	0.3	2.0	1.9
CC(CC(=O)c1ccc(F)cc1)N1CCN(c2ccccc2)CC1 (stereo not drawn)	63.4*	1.2	0.5	0.4
Clc1ccc(-c2nc3cnccn3c2Nc2ccc3c(c2)OCO3)cc1	40.9*	39.5*	-42.7	-49.0
O=C(/C=C/c1cccc([N+](=O)[O-])c1)NCCN1C(=O)S/C(=C\c2cccnc2)C1=O	-4.2	2.1	0.8	1.4

Assay outcomes (PubChem)
